A short description of assay [1]: qHTS assay to identify small molecule antagonists of the sonic hedgehog signaling (Shh) pathway (AID 1259369; calls by dose curve; note: nearly all actives have a fitted effect of over 45% in size; note: potency is the fitted concentration of half-maximal effect). In short, it runs like this: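 Screening used 3T3Gli1-Luc cells at 2,000 per well, compounds delivered in DMSO, and conditioned medium as agonist stimulus; plates incubated 24hr at 37 C and 5% CO2 before a 30min luciferase step.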
On the technique in general: qHTS replaces the single test concentration by a dilution series.

The nature of assay [2]: qHTS assay to identify small molecule agonists of the androgen receptor (AR) signaling pathway in the presence of an antagonist - cell viability counter screen (AID 1259379). Note: nearly all actives have a fitted effect of over 25% in size. Note: potency is the fitted concentration of half-maximal effect. The essentials: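 In MDA-kb2 cells (human breast carcinoma, MMTV-luciferase), compounds at 15 concentrations plus 3.0uM nilutamide; 16 hr, 37C, 0% CO2; CellTiter-Fluor fluorescence read for viability.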

The nature of assay [3]: qHTS assay to identify small molecule antagonists of the estrogen receptor beta (ER-beta) signaling pathway - cell viability counter screen (AID 1259382). Note: nearly all actives have a fitted effect of over 55% in size. Note: potency is the fitted concentration of half-maximal effect. In short, it runs like this:
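Tox21 10K library tested in qHTS format on ER-beta-bla HEK293T cells stimulated with 1nM E2; 16 hr treatment at 37C. Same-well CellTiter-Glo luminescence served as the cell viability measure.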

Assay [4] deals with Estrogen receptor (Homo sapiens) (UniProt P03372). Description: qHTS assay to identify small molecule agonists of the estrogen receptor alpha (ER-alpha) signaling pathway in the presence of an antagonist (AID 1259383; calls by dose curve; note: top concentration of the series differs between compounds; nearly all actives have a fitted effect of over 15% in size). The essentials: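 In VM7Luc4E2 cells, 4,000 per well, compounds at 15 concentrations were co-incubated 22hr at 37C with 10.0nM final ICI-182,780. Luminescence from the stably transfected 4×ERE-luciferase reporter was recorded 30min after ONE-Glo addition.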

Assay [5] in a line: qHTS assay to identify small molecule agonists or antagonists of the thyroid stimulating hormone receptor (TSHR) signaling pathway - wild type cell line counter screen (AID 1259384; calls by dose curve). The essentials: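 Wild-type HEK293 cells were plated 18 h at 37 C/5% CO2, pin-dosed with compound plus Ro20-1724 medium, held 30 min at room temperature, then given cAMP-d2 and anti-cAMP-cryptate; fluorescence was read after 1 h. Fifteen concentrations, triplicate.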

For assay [6], the target named is Thyrotropin receptor (Homo sapiens) (UniProt P16473). The experiment in a line: qHTS assay to identify small molecule antagonists of the thyroid stimulating hormone receptor (TSHR) signaling pathway (AID 1259385; calls by dose curve; note: nearly all actives have a fitted effect of over 20% in size). The essentials: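 TSHR-HEK293 cells were plated and held 18 h at 37C/5% CO2, then given compound plus Ro20-1724 and stimulated with TSH at 1.5 ng/mL final. After 30 min at room temperature, cAMP was detected with cAMP-d2/anti-cAMP-cryptate (1 h) by fluorescence.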

Assay [7] can be described thus: qHTS assay to identify small molecule agonists of the estrogen receptor alpha (ER-alpha) signaling pathway in the presence of an antagonist - cell viability counter screen (AID 1259386).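 Note: cells exposed to compounds for 22 h at 37 °C before the viability read; nearly all actives have a fitted effect of over 30% in size.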 Note: potency is the fitted concentration of half-maximal effect. In short, it runs like this: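 Fluorescent CellTiter-Fluor viability signal from VM7Luc4E2 cells, with the reagent added during the final hour of a 22hr compound exposure at 37C in the presence of 10.0nM ICI-182,780.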

The target of assay [8] is Progesterone receptor (Homo sapiens) (UniProt P06401). The experiment in a line: qHTS assay to identify small molecule agonists of the progesterone receptor (PR) signaling pathway (AID 1346784; calls by dose curve; note: nearly all actives have a fitted effect of over 30% in size). In short, it runs like this:
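Agonist qHTS: compounds pinned onto 3,000 PR-UAS-bla HEK 293T cells per well in charcoal-stripped serum medium, 16hr at 37C, then beta-lactamase activity measured by LiveBLAzer FRET fluorescence after 2 hours at room temperature.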

For assay [9] the target is unchanged. Description: qHTS assay to identify small molecule antagonists of the progesterone receptor (PR) signaling pathway (AID 1346795; active = well fitted inhibition curve with a large enough effect in the signal ratio in the repeat runs, not every such curve was filed as active; the % refers to the signal ratio). In short, it runs like this: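 Antagonist mode with agonist R5020 at 1 nM final and 16 hr incubation at 37C. Reporter was beta-lactamase driven by UAS in HEK293T (PR-UAS-bla), 2% charcoal-stripped serum; signal from LiveBLAzer FRET substrate, 2 hr at room temperature.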

The nature of assay [10]: qHTS assay to identify small molecule antagonists of the progesterone receptor (PR) signaling pathway - cell viability counter screen (AID 1346798). Note: series mostly up to about 92 µM; nearly all actives have a fitted effect of over 50% in size. In short, it runs like this:
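Cytotoxicity read as CellTiter-Glo luminescence (30 min, room temperature) in the same wells as the beta-lactamase readout. HEK293T PR-UAS-bla cells in charcoal-stripped 2% FBS received compound and R5020, then 16 h at 37C, 5% CO2.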

A short description of assay [11]: qHTS assay to identify small molecule agonists of the progesterone receptor (PR) signaling pathway - cell viability counter screen (AID 1346799; calls by dose curve; note: nearly all actives have a fitted effect of over 45% in size; note: potency is the fitted concentration of half-maximal effect). In short, it runs like this: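 Cytotoxicity measured by CellTiter-Glo luminescence (30 min, RT) in the same wells as the PR beta-lactamase agonist read. Those HEK293T cells had 16 h compound treatment at 37 C in 2% charcoal-stripped FBS medium.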

Assay [12] in a line: qHTS assay to identify small molecule antagonists of the TGF-beta/Smad signaling pathway - cell viability counter screen (AID 1346824). Note: nearly all actives have a fitted effect of over 50% in size. In short, it runs like this: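 SBE-bla HEK 293T cells were plated overnight at 37 C, then given compounds in DMSO plus TGF-beta1 (added as 0.25 ng/mL solution) for 5 hr. After the bla read, CellTiter-Glo was added to the same wells and luminescence read after 30 min at room temperature.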

A short description of assay [13]: qHTS assay to identify small molecule agonists of the TGF-beta/Smad signaling pathway - cell viability counter screen (AID 1346829). Note: nearly all actives have a fitted effect of over 45% in size. Note: potency is the fitted concentration of half-maximal effect. In short, it runs like this: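 After overnight seating at 37 C and 5% CO2, reporter cells got compounds for 5 hr and FRET substrate for 2 hr; cell viability then came from CellTiter-Glo luminescence.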
A short description of assay [14]: qHTS assay to identify small molecule agonists of the TGF-beta/Smad signaling pathway (AID 1346859; active = well fitted activation curve with a large enough effect in the signal ratio in the repeat runs, not every such curve was filed as active; the % refers to the signal ratio; note: series mostly up to about 77 µM). The essentials:
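Fluorescence (ex 405 nm; em 460 and 530 nm) was read 2 h after LiveBLAzer FRET substrate at RT. The preceding compound treatment of overnight-plated SBE-bla HEK293T cells lasted 5 h at 37 C.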

In assay [15] the target is Thyrotropin-releasing hormone receptor (Homo sapiens) (UniProt P34981). Description: qHTS assay to identify small molecule antagonists of the thyrotropin-releasing hormone receptor (TRHR) signaling pathway (AID 1346877; active = well fitted inhibition curve with a large enough effect in the repeat runs, not every such curve was filed as active; note: series mostly up to about 51 µM). In short, it runs like this:
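In this cell-based calcium flux format, HEK293 cells expressing TRHR received test compound for 5 min before the agonist TRH (1 nM final). Dye loading lasted 2 h at 37 °C.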

Assay [16] has the same target. Description: qHTS assay to identify small molecule agonists of the thyrotropin-releasing hormone receptor (TRHR) signaling pathway (AID 1346891; calls by dose curve; note: series mostly up to about 58 µM). The essentials:
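Agonist-mode intracellular calcium readout: kinetic fluorescence over 3 min at 1 s intervals after compound addition to TRHR-HEK293 cells (18 h seeded, 2 h dye-loaded at 37 C). Fifteen concentrations, triplicates.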

The target of assay [17] is Estrogen receptor beta (Homo sapiens) (UniProt Q92731). Description: qHTS assay to identify small molecule agonists of the estrogen receptor beta (ER-beta) signaling pathway (AID 1259377; active = well fitted activation curve with a large enough effect in the signal ratio in the repeat runs, not every such curve was filed as active; the % refers to the signal ratio). The essentials:
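Ratiometric beta-lactamase FRET read-out came after 2 h substrate loading at room temperature. It followed 16 h compound treatment at 37C of GripTite HEK293T cells carrying a UAS-bla reporter, plated in 2% charcoal-stripped FBS medium.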

Assay [18] has the same target. The experiment in a line: qHTS assay to identify small molecule antagonists of the estrogen receptor beta (ER-beta) signaling pathway (AID 1259378; active = well fitted inhibition curve with a large enough effect in the signal ratio in the repeat runs, not every such curve was filed as active; the % refers to the signal ratio). The essentials:
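ER-beta-UAS-bla HEK293T (GripTite) cells in 2% charcoal-stripped FBS medium were preincubated 6 hr at 37C, dosed with compound, then stimulated with 1 nM E2 (final) for 16 hr; beta-lactamase reporter read by B/G FRET fluorescence after 2 hr substrate loading.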

Assay [19] in a line: qHTS assay to identify small molecule agonists of the estrogen receptor beta (ER-beta) signaling pathway - cell viability counter screen (AID 1259380). Note: nearly all actives have a fitted effect of over 30% in size. Note: potency is the fitted concentration of half-maximal effect. In short, it runs like this:
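Viability of ER-beta-UAS-bla HEK293T cells was determined by CellTiter-Glo luminescence following 16 hr treatment with test compounds at 37C.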

The target of assay [20] is Androgen receptor (Homo sapiens) (UniProt P10275). Description: qHTS assay to identify small molecule agonists of the androgen receptor (AR) signaling pathway in the presence of an antagonist (AID 1259381; calls by dose curve; note: nearly all actives have a fitted effect of over 15% in size). In short, it runs like this: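 Here, 15-concentration compound series were pin-transferred onto MDA-kb2 MMTV-luciferase cells already dosed with nilutamide (3.0uM final). After 16hr at 37C, ONE-Glo was added and luminescence read 30min later at room temperature.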

Inconclusive results are not listed. A structure can be active in one record and inactive in another. Activity calls are given as the source filed them. Unless noted, calls come from the whole dose curve; as a rule, active = well fitted curve in the direction sought with a large enough effect in the repeat runs; inconclusive = weak or mixed curves; inactive = no such curve, though single readings can be large; an effect the other way counts as inactive or inconclusive.

Sequence of Estrogen receptor (Homo sapiens) (P03372 whole entry, looked up): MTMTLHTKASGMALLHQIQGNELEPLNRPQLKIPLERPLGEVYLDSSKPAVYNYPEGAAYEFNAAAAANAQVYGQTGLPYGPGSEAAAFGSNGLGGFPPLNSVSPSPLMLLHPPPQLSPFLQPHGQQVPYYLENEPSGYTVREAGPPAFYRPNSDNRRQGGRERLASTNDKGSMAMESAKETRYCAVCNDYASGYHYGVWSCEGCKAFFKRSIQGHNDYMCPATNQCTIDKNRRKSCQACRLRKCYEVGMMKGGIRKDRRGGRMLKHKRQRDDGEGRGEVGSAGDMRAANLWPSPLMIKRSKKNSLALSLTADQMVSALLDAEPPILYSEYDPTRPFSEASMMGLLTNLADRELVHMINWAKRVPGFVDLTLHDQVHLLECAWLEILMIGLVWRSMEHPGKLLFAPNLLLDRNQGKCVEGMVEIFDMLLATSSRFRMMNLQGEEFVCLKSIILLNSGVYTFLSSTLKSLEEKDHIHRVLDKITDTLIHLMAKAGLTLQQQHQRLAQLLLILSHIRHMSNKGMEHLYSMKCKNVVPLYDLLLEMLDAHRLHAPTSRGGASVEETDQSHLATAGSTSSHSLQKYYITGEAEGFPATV
Sequence of Estrogen receptor beta (Homo sapiens) (Q92731 whole entry, looked up): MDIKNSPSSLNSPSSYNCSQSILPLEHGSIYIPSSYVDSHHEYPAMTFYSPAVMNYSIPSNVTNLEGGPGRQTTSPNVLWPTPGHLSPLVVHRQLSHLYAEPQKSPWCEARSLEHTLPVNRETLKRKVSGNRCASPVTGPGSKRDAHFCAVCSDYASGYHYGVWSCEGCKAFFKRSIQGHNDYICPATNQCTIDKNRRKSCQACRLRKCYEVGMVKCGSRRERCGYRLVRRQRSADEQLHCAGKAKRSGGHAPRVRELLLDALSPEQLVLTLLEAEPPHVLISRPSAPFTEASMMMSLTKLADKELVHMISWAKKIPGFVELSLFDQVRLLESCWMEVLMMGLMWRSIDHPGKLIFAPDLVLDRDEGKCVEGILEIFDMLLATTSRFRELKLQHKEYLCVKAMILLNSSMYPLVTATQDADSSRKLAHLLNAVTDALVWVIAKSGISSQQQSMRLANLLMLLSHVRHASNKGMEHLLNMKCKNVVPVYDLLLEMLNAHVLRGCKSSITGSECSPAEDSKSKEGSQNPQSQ
Sequence of Thyrotropin-releasing hormone receptor (Homo sapiens) (P34981 whole entry, looked up): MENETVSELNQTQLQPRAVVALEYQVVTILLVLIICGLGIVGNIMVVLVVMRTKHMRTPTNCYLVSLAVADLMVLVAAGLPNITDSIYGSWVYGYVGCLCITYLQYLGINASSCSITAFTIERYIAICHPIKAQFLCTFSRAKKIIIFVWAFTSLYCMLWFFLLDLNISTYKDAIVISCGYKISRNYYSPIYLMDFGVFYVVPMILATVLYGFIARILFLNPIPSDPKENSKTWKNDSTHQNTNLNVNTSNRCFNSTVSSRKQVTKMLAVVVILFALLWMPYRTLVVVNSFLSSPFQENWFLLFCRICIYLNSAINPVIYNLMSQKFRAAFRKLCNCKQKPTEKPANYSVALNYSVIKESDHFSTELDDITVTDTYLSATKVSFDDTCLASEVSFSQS
Sequence of Thyrotropin receptor (Homo sapiens) (P16473 whole entry, looked up): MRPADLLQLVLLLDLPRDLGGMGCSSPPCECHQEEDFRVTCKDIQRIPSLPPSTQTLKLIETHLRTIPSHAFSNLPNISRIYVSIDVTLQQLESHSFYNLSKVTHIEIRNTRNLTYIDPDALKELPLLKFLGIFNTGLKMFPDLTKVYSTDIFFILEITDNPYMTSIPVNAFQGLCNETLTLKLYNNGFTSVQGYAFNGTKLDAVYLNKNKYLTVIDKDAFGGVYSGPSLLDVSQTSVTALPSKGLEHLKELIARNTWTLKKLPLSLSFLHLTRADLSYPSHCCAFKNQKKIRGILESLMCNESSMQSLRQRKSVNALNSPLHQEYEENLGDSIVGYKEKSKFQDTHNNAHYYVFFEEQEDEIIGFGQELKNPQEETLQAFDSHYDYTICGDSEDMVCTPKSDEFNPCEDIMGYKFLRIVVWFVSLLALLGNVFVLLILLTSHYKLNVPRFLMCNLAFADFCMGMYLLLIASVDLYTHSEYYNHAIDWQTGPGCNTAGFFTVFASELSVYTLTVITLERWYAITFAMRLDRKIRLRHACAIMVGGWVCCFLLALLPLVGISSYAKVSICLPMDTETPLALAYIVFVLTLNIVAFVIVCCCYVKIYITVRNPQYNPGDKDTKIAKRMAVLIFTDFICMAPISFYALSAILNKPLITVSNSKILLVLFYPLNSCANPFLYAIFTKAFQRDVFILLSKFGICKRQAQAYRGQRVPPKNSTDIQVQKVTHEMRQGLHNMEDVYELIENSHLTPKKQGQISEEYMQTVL
Sequence of Androgen receptor (Homo sapiens) (P10275 whole entry, looked up): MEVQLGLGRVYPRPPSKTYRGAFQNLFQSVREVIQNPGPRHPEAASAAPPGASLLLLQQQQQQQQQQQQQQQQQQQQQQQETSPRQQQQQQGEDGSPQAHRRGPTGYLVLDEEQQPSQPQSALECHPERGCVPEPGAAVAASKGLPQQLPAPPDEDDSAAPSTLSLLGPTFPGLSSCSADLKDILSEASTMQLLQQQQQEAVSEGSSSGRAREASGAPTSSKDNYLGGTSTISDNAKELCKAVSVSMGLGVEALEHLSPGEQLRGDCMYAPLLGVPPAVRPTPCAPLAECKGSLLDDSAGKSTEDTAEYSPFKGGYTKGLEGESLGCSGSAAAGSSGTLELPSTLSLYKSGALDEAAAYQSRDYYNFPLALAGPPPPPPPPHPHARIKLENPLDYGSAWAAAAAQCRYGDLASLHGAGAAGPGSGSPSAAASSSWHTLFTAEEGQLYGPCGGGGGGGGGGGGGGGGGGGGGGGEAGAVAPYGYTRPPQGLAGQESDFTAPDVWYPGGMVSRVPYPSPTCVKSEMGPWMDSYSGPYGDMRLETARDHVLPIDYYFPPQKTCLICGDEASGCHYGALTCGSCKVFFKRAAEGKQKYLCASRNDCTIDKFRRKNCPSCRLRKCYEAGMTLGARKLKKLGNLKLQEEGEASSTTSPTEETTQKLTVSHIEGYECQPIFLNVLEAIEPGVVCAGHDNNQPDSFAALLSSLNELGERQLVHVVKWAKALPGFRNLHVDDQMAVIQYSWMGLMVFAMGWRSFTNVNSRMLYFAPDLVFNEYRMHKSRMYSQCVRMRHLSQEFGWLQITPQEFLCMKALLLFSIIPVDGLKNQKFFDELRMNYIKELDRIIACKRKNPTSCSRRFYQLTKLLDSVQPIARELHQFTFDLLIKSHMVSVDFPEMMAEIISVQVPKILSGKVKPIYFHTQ
Sequence of Progesterone receptor (Homo sapiens) (P06401 whole entry, looked up): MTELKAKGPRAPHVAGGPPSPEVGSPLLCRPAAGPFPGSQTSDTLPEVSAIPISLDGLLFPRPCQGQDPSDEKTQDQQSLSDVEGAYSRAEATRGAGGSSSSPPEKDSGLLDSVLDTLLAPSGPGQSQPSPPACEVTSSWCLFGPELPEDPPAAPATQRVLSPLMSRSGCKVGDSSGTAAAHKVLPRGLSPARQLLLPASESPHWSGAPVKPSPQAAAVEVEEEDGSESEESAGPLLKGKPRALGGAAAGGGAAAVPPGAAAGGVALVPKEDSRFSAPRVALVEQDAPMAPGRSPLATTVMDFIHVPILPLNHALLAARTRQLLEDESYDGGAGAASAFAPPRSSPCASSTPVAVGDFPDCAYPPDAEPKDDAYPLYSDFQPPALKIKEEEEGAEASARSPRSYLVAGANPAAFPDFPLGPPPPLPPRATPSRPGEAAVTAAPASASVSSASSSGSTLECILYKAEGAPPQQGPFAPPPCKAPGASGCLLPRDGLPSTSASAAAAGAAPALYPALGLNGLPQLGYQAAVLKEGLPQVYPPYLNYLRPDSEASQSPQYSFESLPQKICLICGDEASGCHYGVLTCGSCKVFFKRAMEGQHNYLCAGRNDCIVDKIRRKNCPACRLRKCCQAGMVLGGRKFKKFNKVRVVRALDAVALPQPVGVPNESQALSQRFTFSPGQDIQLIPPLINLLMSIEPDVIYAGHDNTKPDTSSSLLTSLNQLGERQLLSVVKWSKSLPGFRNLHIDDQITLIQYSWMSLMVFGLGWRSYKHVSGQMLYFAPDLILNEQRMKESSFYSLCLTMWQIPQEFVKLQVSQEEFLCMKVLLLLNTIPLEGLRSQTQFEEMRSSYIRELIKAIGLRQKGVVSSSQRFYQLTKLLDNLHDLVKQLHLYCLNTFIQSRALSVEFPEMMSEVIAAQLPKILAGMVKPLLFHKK

For `O=C(O)CCC(=O)O`, the Potency result in assay [1], in assay [2], in assay [3], in [4], in assay [7] and in assay [8] was “inactive” throughout. Also, the Potency entry in assay [10], in [11] and in assay [13] was “inactive” in each case. Moreover, the compound was called inactive in assay [5], in assay [6], in assay [9], in [12], in [14] and in [15]. In addition, the call in assay [16] was inactive.
As to `Cc1ccccc1C(OCCN(C)C)c1ccccc1` (stereo not given), the figures for the Potency in [1] and in assay [19] were 27.3 µM (active) and 61.1 µM (active), respectively. Besides, the compound was called inactive in assay [17], in assay [5], in [6], in [9], in [12] and in [14]. The compound was classed as inactive in assay [15] and in [16]. The Potency result in [18], in [2], in assay [3], in assay [4], in assay [7] and in assay [8] was “inactive” in each case. The Potency result in [11] and in assay [13] was “inactive” in each case.
Take `C1N2CN3CN1CN(C2)C3`: the Potency result in [1], in assay [18], in [2], in assay [19], in assay [20] and in [3] was “inactive” in each case. Besides, the Potency entry in assay [7], in [8], in assay [10], in assay [11] and in assay [13] was “inactive” in each case. The compound was classed as inactive in assay [17], in [5], in assay [6], in assay [9], in [12] and in [14]. In addition, the outcome in [15] and in [16] was inactive.
As for `C[C@]12C=CC(=O)C=C1CC[C@@H]1[C@@H]2[C@@H](O)C[C@@]2(C)[C@H]1CC[C@]2(O)C(=O)CO`, the Potency entry in [1], in assay [18], in assay [2], in [3], in [4] and in [7] was “inactive” throughout. Also, the Potency result in assay [10], in assay [11] and in assay [13] was “inactive” in each case. Further, the call in assay [17], in assay [12] and in [14] was inactive.
Take `NNC(=O)c1ccncc1`: the Potency entry in assay [1], in assay [18], in [2], in [3], in [4] and in assay [7] was “inactive” each time. The Potency entry in [8], in [10], in [11] and in assay [13] was “inactive” in each case. Moreover, the call in assay [17], in assay [5], in assay [6], in [9], in assay [12] and in [14] was inactive.
Turning to `CC(C)(Oc1ccc(C2CC2(Cl)Cl)cc1)C(=O)O` (stereo not given), the Potency result in assay [1], in assay [18], in [2], in assay [20], in [4] and in assay [7] was “inactive” throughout. Also, the Potency result in assay [8], in assay [10], in assay [11] and in [13] was “inactive” each time. Further, the compound was classed as inactive in assay [17], in assay [5], in assay [6], in assay [9], in assay [12] and in assay [14].
For `O=C(C1CCCCC1)N1CC(=O)N2CCc3ccccc3C2C1` (stereo not given), the Potency entry in assay [1], in assay [2], in assay [7], in assay [8], in assay [10] and in assay [11] was “inactive” in each case. The Potency result in assay [13] is “inactive”. Also, in assay [19], the Potency was 43.2 µM (active) and inactive. Further, the result in assay [9], in assay [12], in assay [15] and in assay [16] was inactive.
Regarding `c1ccc2[nH]ccc2c1`, the Potency in assay [1] was 6.01 µM (active) and inactive; in [2], 7.57 µM (active) and inactive; in [19], 26.9 µM (active) and inactive; in assay [3], 26.9 µM (active) and inactive; in assay [7], 60.1 µM (active) and inactive; in assay [11], 26.9 µM (active) and inactive. Moreover, the Potency in [13] is 42.9 µM (active) and inactive. Further, the call in assay [17], in assay [5], in assay [6], in [12], in assay [14] and in [15] was inactive. Moreover, in assay [16], the result was inactive. Also, the Potency entry in assay [18] and in [20] was “inactive” in each case.

Source of the values: PubChem BioAssay (Tox21).
